# Results filed as inconclusive are left out. Active and inactive are the calls of the source. The call rests on the fitted dose curve.
# Target: Peroxisome proliferator-activated receptor delta (Homo sapiens) (UniProt Q03181)
# Test: qHTS assay to identify small molecule agonists of the peroxisome proliferator-activated receptor delta (PPARd) signaling pathway (AID 743212)
# Conditions: HEK293H PPARd-UAS-bla, beta-lactamase FRET ratio, 17 h; series mostly up to 62.6 µM
# Description: U.S. Tox21 Program National Center for Advancing Translational Sciences [NCATS] NIH Chemical Genomics Center [NCGC] U.S. Environmental Protection Agency [EPA] National Institutes of Environmental Health Sciences [NIEHS] National Toxicology Program [NTP] U.S. Food and Drug Administration [FDA] Tox21 Assay Overview: The peroxisome proliferator-activated receptors (PPARs) are lipid-activated transcription factors of the nuclear receptor superfamily with three distinct subtypes namely PPAR alpha, PPAR delta (PPARd) and PPAR gamma. All these subtypes heterodimerizes with Retinoid X receptor (RXR) and have different physiological functions. […] To identify the compounds that activate PPAR-delta signaling, GeneBLAzer PPAR delta UAS-bla HEK293H cell line (Invitrogen, Carlsbad, CA, USA) containing a beta-lactamase reporter gene under the control of an Upstream Activator Sequence (UAS) was used to screen the Tox21 compound library.
# Tox21 Assay Protocol Summary: PPARd-bla cells were dispensed at 3000 cells/6uL/well in 1536-well black wall/clear bottom plates using a Multidrop Combi (Thermo Fisher Scientific, Waltham, MA) dispenser. After the assay plates were incubated at 37 C and 5% CO2 for 5 h, 23 nL of compounds dissolved in DMSO, positive controls or DMSO only was transferred to the assay plate by a Pintool station (Kalypsys, San Diego, CA). The assay plates were incubated at 37C for 17 h. After 1 uL of LiveBLAzerTM B/G FRET substrate was added using a Bioraptr Flying Reagent Dispenser (FRD) workstation (Beckman Coulter, Indianapolis, IN, USA), the plates were incubated at room temperature for 2 h, and fluorescence intensity was measured by an Envision plate reader (PerkinElmer, Shelton, CT).
# On the % scale 0 is the no-effect control and ±100 the full control effect.
# Peroxisome proliferator-activated receptor delta (Homo sapiens), sequence (Q03181 whole entry, looked up): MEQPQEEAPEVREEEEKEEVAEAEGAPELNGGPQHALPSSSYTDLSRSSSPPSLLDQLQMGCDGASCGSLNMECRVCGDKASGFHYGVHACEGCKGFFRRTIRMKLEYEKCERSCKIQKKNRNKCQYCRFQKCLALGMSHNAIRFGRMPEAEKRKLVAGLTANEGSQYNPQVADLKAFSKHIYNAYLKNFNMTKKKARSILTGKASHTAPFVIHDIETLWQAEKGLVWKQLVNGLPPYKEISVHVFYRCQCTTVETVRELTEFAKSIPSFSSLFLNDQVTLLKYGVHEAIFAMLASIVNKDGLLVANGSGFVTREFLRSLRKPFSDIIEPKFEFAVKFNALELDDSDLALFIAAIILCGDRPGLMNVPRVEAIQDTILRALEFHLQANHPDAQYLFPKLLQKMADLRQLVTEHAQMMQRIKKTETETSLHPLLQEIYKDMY
SMILES,outcome,activation
C[C@]12C=CC(=O)C=C1[C@@H](F)C[C@@H]1[C@@H]2[C@@H](O)C[C@@]2(C)[C@H]1CC[C@]2(O)C(=O)CO,inactive,–
COc1cc(NS(=O)(=O)c2ccc(N)cc2)ncn1,inactive,–
CN(C)CCC[C@@]1(c2ccc(F)cc2)OCc2cc(C#N)ccc21,inactive,–
CCOC(=O)CC(C(C)=O)C(C)=O,inactive,–
Cc1ccc(Br)cc1,inactive,–
CCOC(=O)CC,inactive,–
CCCCS,inactive,–
CC[C@@]1(c2ccccc2)NC(=O)N(C)C1=O,inactive,–
C/C(Cl)=C/CCl,inactive,–
CC(=O)Oc1ccc(C(C)=O)cc1,inactive,–
CC(C)(O)CCCC1=CCC(C=O)CC1 (stereo not given),inactive,–
CCCCc1ccc(Cl)cc1,inactive,–
CCCCN=C(N)N=C(N)N,inactive,–
CC(C)(C)NCC(O)COc1cccc2c1CCC(=O)N2 (stereo not given),inactive,–
C=COCCCCO,inactive,–
C=CCN(CC=C)CC=C,inactive,–
CC/C=C\CCCCCCCCCCOC(C)=O,inactive,–
O=S(=O)(O)CC(O)CCl (stereo not given),inactive,–
C=CC(=O)OCC[N+](C)(C)C,inactive,–
CCN(CC)CC,inactive,–

SMILES,outcome,activation
CCCCCCCCCCCCCC(=O)OCC,inactive,–
CCO/C=C1\N=C(c2ccccc2)OC1=O,inactive,–
O=C(O)/C=C(\CC(=O)O)C(=O)O,inactive,–
CC1=C(O)C(=O)CO1,inactive,–
O=S(=O)(O)c1ccc(Cl)cc1,inactive,–
CC(=O)OCC(=O)[C@@]1(O)CC[C@H]2[C@@H]3CCC4=CC(=O)C=C[C@]4(C)[C@H]3[C@@H](O)C[C@@]21C,inactive,–
CCC(C)c1nccnc1OC (stereo not given),inactive,–
CC(C)(C)C(=O)CCc1ccc(Cl)cc1,inactive,–
CCCCCCCC(=O)N(C)C,inactive,–
Clc1ccc2c(c1)Nc1ccccc1S2,inactive,–
CCN1CCN(C(=O)N[C@@H](C(=O)N[C@@H]2C(=O)N3C(C(=O)O)=C(CSc4nnnn4C)CS[C@H]23)c2ccc(O)cc2)C(=O)C1=O,inactive,–
BrCCOc1ccccc1,inactive,–
N#Cc1ccccc1C#N,inactive,–
COC(=O)c1ccccc1Cl,inactive,–
CCCCCCCOC(C)=O,inactive,–
N=C(N)N1CCc2ccccc2C1,–,2.47% [at 5.95 µM] (inactive)
C[Si](C)(C)O[Si](O)(O)O,inactive,–
O=P(O)(O)C(O)(Cc1cccnc1)P(=O)(O)O,inactive,–
COC(C)(C)CC(C)=O,inactive,–
CCCCCCCCCCCCCCCC(=O)OC,inactive,–
